The values that follow come from PubChem BioAssay AID1851 (National Center for Advancing Translational Sciences (NCATS), 2009).

“And” between values parts separate entries of the source, which are not always exact repeats. Equal values may be shown once. About 5,800 (36%) of roughly 16,000 compounds were called active. Inconclusive results (about 23%) are left out. Calls come from the whole dose curve; as a rule, active = well fitted curve in the direction sought with a large enough effect; inconclusive = small, poorly fitted or top-dose-only effect, or effect the other way; inactive = no such curve, though single readings can be large or run the other way. The list shows a part of the results. Some structures have more than one record in an assay (separate samples or runs), and their calls can disagree. Square brackets hold non-standard residues; d marks the D form. Peptide text beside a SMILES is read from it.
% is set by controls: 0 for no effect and ±100 for the full control effect.

The target of this assay is Cytochrome P450 2C19 (Homo sapiens) (UniProt P33261). Kind of assay: Cytochrome panel assay with activity outcomes. The following applies: recombinant CYP, pro-luciferin dealkylation, luminescence, p450-cyp2c19; series mostly up to 57.1 µM; activity, negative = inhibition: at the top concentration.
Cytochrome P450 2C19 (Homo sapiens), sequence (P33261 whole entry, looked up): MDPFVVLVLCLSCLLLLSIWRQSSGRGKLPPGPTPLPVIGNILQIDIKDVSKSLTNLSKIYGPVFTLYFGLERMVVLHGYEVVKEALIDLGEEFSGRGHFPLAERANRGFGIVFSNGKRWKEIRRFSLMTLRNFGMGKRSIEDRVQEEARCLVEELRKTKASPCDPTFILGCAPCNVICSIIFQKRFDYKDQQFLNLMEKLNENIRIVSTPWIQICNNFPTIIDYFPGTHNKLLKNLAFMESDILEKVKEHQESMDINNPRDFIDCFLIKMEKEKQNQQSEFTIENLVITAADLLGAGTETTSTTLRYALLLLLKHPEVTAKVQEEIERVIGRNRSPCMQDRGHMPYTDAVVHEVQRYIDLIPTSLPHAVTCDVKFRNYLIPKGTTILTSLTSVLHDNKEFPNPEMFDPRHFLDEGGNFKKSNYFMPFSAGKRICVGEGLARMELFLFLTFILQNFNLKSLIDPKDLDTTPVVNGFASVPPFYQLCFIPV
In the case of `CO[C@@H]1COC(=O)[C@@H](CCSC)NC(=O)C/C=C\[C@@H](C)COC(=O)CCC[C@H]1C`, the “activity, negative = inhibition” value is -34.5% [at 11.4 µM] (inactive).

Broadly, the AC50 is the midpoint of the concentration-response curve, whichever way the signal moves. On to `Nc1cc2c(nc3c4ccccc4c(N)cc3[n+]2-c2cccc3ccccc23)c2ccccc12` (tested in a mixture with another compound), for which the AC50 was 1 µM (active).

`CCC[C@H]1C(=O)N2C(N(C)C)=Nc3ccc(C)cc3N2C1=O`: the activity, negative = inhibition was -39.6% [at 25.6 µM] (inactive).

Take `NCC(=O)N[C@H](CO)C(=O)O` (H-Gly-[dS]-OH): the activity, negative = inhibition was -0.959% [at 11.4 µM] (inactive).

As to `Cc1ccc(-c2ccc(/C=N/NC(=S)Nc3ccccc3)o2)cc1[N+](=O)[O-]`, the AC50 was 7.94 µM (active).

With `O=C(CSc1nc2ccccc2c(=O)n1CCCC(=O)N1CCCC1)NCc1ccco1`, the AC50 was 4.47 µM (active).

Consider `C[C@@](N)(Cc1c[nH]c2ccccc12)C(=O)O`, for which the activity, negative = inhibition is 34.7% [at 11.4 µM] (inactive).

Regarding `CCC(C)NC(=O)C1c2cc(OC)c(OC)cc2C(=O)N(C)C1c1cccs1` (stereo unspecified), the “activity, negative = inhibition” value is -15% (inactive).

As to `O=[N+]([O-])c1ccc(N2CCOCC2)nc1`, the “activity, negative = inhibition” value is -21.3% (inactive).

In the case of `C=CCn1c(SCC)nc2sc3c(c2c1=O)CCc1ccccc1-3`, the half-maximal activity concentration (AC50) is 8.91 µM (active).

On to `Cc1ccc2nc(NC(=O)COC(=O)c3ccc(Br)o3)sc2c1`, for which the AC50 is 8.91 µM (active).

On to `CO[C@H]1COC(=O)[C@H](C)NC(=O)C/C=C\[C@@H](C)[C@@H](NS(=O)(=O)c2ccc(C)cc2)COC(=O)[C@H](OCc2ccccc2)/C=C\[C@@H]1C`, for which the activity, negative = inhibition is 6.49% [at 11.4 µM] (inactive).

Take `O=C(/C=C/c1ccccc1)N1CCN(Cc2nc3ccccc3c(=O)[nH]2)CC1`: the AC50 is 22.4 µM (active).

`CCC/C=C(\CCC)C(NC(=O)Oc1ccc(F)cc1)c1ccc(C(=O)OC)cc1` (stereo unspecified): the “activity, negative = inhibition” value was -17.8% (inactive).

`O=C(O)C[C@H](NC(=O)CP(=O)(O)O)C(=O)O.[NH-][C@@H]1CCCC[C@@H]1[NH-].[Pt]`: the activity, negative = inhibition was -14.4% [at 11.4 µM] (inactive).

`COc1ncc2ncc(=O)n(C)c2n1`: the “activity, negative = inhibition” value was 4.02% (inactive).

Consider `CC(=O)OCCCN1c2ccccc2Nc2nnc(-c3ccccc3)cc21`, for which the AC50 was 7.08 µM (active).

As to `CC(=O)CC(=O)[C@@]1(O)CC[C@@H]2[C@@H]3C=C(C)C4=CC(=O)CC[C@@H]4[C@H]3CC[C@]21C`, the concentration at half-maximal activity (AC50) was 5.01 µM (active).

Regarding `O=C(CSCc1c(Cl)cccc1Cl)NCc1cccnc1`, the AC50 is 3.55 µM (active).

In the case of `O=C(CCn1c(=S)[nH]c2ccccc2c1=O)NCCCN1CCOCC1`, the “activity, negative = inhibition” value is -13.4% (inactive).

With `CON(C)C(=O)c1nnc2c3ccccc3n(S(=O)(=O)c3ccc(C)cc3)c2n1`, the activity, negative = inhibition is 16% [at 11.4 µM] (inactive) and 19.4% [at 11.4 µM] (inactive).

As for `COc1cc(C2C(=O)N(C3CCCC3)CC(=O)N2Cc2ccco2)ccc1OC(C)C` (stereo unspecified), the AC50 was 4.47 µM (active).

Regarding `NCCCCCCNS(=O)(=O)c1cccc2c(Cl)cccc12`, the AC50 was 200 nM (active) and 10 nM (active).

In the case of `CN1CCN(CCc2ccc(Cl)c(Cl)c2)CC1`, the “activity, negative = inhibition” value is -37.7% (inactive).

Turning to `NCCOB(c1ccccc1)c1ccccc1`, the “activity, negative = inhibition” value was -41% (inactive).

With `Nn1c(SCC(=O)N2CCOCC2)nnc1-c1ccccc1Cl`, the “activity, negative = inhibition” value was 8.68% (inactive).

As for `Cc1noc(C)c1-c1cncnc1NC1CC1`, the AC50 entry was “inactive”.

With `O=C(CCc1ccccc1)NCc1cccnc1`, the concentration at half-maximal activity (AC50) is 25.1 µM (active).

Turning to `CO[C@H]1COC(=O)C/C=C\[C@H](C)[C@@H](OC)COC(=O)[C@@H](C)COC(=O)C/C=C\[C@@H]1C`, the activity, negative = inhibition was -29.5% [at 11.4 µM] (inactive).

As to `CCCNC(=O)OC[C@@H]1O[C@H](CCON=C(C)C)C=C[C@@H]1Oc1ccc(OC)cc1`, the activity, negative = inhibition is -39.5% [at 11.4 µM] (inactive).

On to `CCCCN(CC)C(=O)Cc1ccccc1OC`, for which the half-maximal activity concentration (AC50) is 4.47 µM (active).

For `CC(C)NC[C@H](O)COc1cccc2ccccc12`, the “activity, negative = inhibition” value is 0.306% (inactive).

In the case of `COCCNc1nc(-c2c(C)noc2C)nc2ccccc12`, the “activity, negative = inhibition” value was -17.6% (inactive).

`O=C(Nc1nccs1)C1Cc2ccccc2CN1S(=O)(=O)c1ccc(F)cc1` (stereo unspecified): the half-maximal activity concentration (AC50) was 0.891 µM (active).

Consider `O=c1c(-c2ccc(O)cc2)coc2cc(O)ccc12`, for which the AC50 is 10 µM (active).

For the molecule `COc1cccc(C2=CC(c3ccccc3)n3nnnc3N2)c1` (stereo unspecified), the AC50 is 0.158 µM (active).

On to `COc1cccc(C(=O)N2N=C(c3cccc(OC)c3)CC2(O)C(F)(F)F)c1` (stereo unspecified), for which the AC50 is 0.794 µM (active).

Turning to `O=C1CCC(c2ccccc2)=NN1c1nc2ccccc2s1`, the “activity, negative = inhibition” value is 6.12% [at 11.4 µM] (inactive).

For `COc1ccc(-n2c(=S)[nH]c3cc(C(=O)NCCCN4CCCC4=O)ccc3c2=O)cc1`, the half-maximal activity concentration (AC50) is 39.8 µM (active).

For `N#Cc1ccccc1-c1ccc2ncnc(NCCN3CCOCC3)c2c1`, the “activity, negative = inhibition” value is -23.4% (inactive).

As for `COCCNc1ccnc(-c2ccccc2CN(C)C)n1`, the AC50 result was “inactive”.

For the molecule `C=CCn1cc(/C=N\NC(=O)c2cc3c(ccc4ccccc43)o2)c2ccccc21`, the AC50 is 4.47 µM (active).

As to `Cc1cnc(CNc2ncncc2-c2ccc(C(=O)N(C)C)cc2)cn1`, the “activity, negative = inhibition” value is 0.3% (inactive).

On to `OC[C@@H]1NC[C@@H](O)[C@H]1O`, for which the “activity, negative = inhibition” value was 22.6% (inactive).

Regarding `O=C(O)[C@H]1CCCNC1`, the AC50 result is “inactive”.

As to `OC[C@@H]1O[C@@H](n2cnc3c(NC4CCCC4)ncnc32)[C@@H](O)[C@H]1O`, the “activity, negative = inhibition” value is -9.07% (inactive).

`C/C(=N\NC(=O)c1ccc(Br)cc1)c1ccccc1`: the AC50 is 2.82 µM (active).

In the case of `O=C(NC12CC3CC(CC(C3)C1)C2)C12CC3CC(C1)CC(n1cnc(Cl)n1)(C3)C2`, the AC50 is 8.91 µM (active).

Turning to `Cc1ccc(-c2csc3ncnc(NCCN4CCOCC4)c23)cc1`, the AC50 is 11.2 µM (active).

On to `COc1ccc(OC)c(C(=O)CSc2nnc(Cc3cccs3)n2CCc2ccccc2)c1`, for which the concentration at half-maximal activity (AC50) is 1.78 µM (active).

Regarding `COc1ccccc1CN1CCC2(CC1)CCN(S(C)(=O)=O)CC2`, the “activity, negative = inhibition” value was -15.7% (inactive).

In the case of `NC1(C(=O)O)C[C@@H](C(=O)O)[C@H](C(=O)O)C1`, the AC50 result was “inactive and 7.94 µM (active)”.

In the case of `COc1ccc(C(=O)N/N=C(\C)Cn2nc([N+](=O)[O-])cc2C)cc1`, the “activity, negative = inhibition” value was -29% (inactive).

With `Nc1ccn([C@@H]2CC[C@H](CO)O2)c(=O)n1`, the “activity, negative = inhibition” value is 5.48% [at 25.6 µM] (inactive).

With `CCCSC1=C(C#N)C(c2cccnc2)C(C(=O)OCC)=C(c2ccccc2)N1` (stereo unspecified), the AC50 is 14.1 µM (active).

Turning to `COc1ccc2[nH]c3c(c2c1)CN(C)CC3`, the “activity, negative = inhibition” value is -22.7% (inactive).
